Consider seven compounds from PubChem BioAssay (Tox21).

A short description of test [1]: Nuclear factor erythroid 2-related factor 2/antioxidant responsive element (Nrf2/ARE) small molecule agonists: qHTS cell viability counter screen in human keratinocytes (AID 1919968; active = well fitted curve in the direction sought with a large enough effect in the repeat runs; an effect the other way counts as inactive or inconclusive; also: nearly all actives have a fitted effect of over 55% in size; also: potency is read from the fitted curve at half-maximal effect). The method, boiled down: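 HaCaT ARE reporter line, 1,500 cells/well; 5 h settle, 37 C/5% CO2; cpd in DMSO pinned; 23 h exposure; CellTiter-Fluor, 1 h; fluorescence.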
Test [2] is described as follows: Nuclear factor erythroid 2-related factor 2/antioxidant responsive element (Nrf2/ARE) small molecule agonists: luciferase reporter gene qHTS assay in human keratinocytes (AID 1919969). Also: nearly all actives have a fitted effect of over 35% in size. A general note: Reporter assays use an easily measured gene product as a stand-in for the process of interest.
For test [3], the target named is Gonadotropin-releasing hormone receptor (Homo sapiens) (UniProt P30968). As to the kind of experiment: Human gonadotropin-releasing hormone receptor (GnRHR) small molecule agonists, calcium flux assay in GnRHR-HEK293 cells (AID 1920063). Also: nearly all actives have a fitted effect of over 35% in size. The method, boiled down:
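GnRHR-HEK293, 1500 cells/well, 18 h 37 C/5% CO2; Ca dye 1 h 37 C; cpd pinned (DMSO), agonist mode; kinetic FL 480/540, 3 min, 1 s reads; 15 conc, n=3.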

Test [4] concerns the target KiSS-1 receptor (Homo sapiens) (UniProt Q969F8). The test can be described thus: Human kisspeptin (KISS1R) small molecule agonists, calcium flux assay in KISS1R-HEK293 cells (AID 1920064; active = well fitted curve in the direction sought with a large enough effect in the repeat runs; an effect the other way counts as inactive or inconclusive). The method, boiled down:
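Stable human KISS1R HEK293 line; 18 h plating, 37 C/5% CO2; calcium dye 1 h 37 C; compound pin transfer; kinetic fluorescence Ex/Em 480/540, 3 min.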
(In general: Calcium assays in cells follow changes in intracellular calcium, usually with a dye or a luminescent sensor.)

Test [5] in a line: G protein-coupled receptor (GPCR) small molecule agonists, calcium flux assay: HEK293 wild type cell line counter screen (AID 1920065). The method, boiled down:
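Kinetic fluorescence at Ex/Em 480/540, recorded every second over 3 min, served as the read-out after compound addition. Each compound was tested at 15 concentrations in triplicate on cells pre-loaded with calcium dye for 1 h.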

A short description of test [6]: p53 small molecule agonists, cell-based qHTS assay with human liver microsomes (AID 1963577). The method, boiled down: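 Fluorescence of the beta-lactamase reporter in p53RE-bla cells, detected with LiveBLAzer substrate (2 h, room temperature, dark), served as the read-out after 16 h compound exposure at 37 C with human liver microsomes and NADPH, each 0.5 mg/mL final.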

Test [7] can be described thus: p53 small molecule agonists, cell-based qHTS assay with rat liver microsomes (AID 1963578). The method, boiled down:
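Cells carrying a p53 response element–beta-lactamase reporter were plated and rested 5 h, then dosed with compound in DMSO plus rat liver microsomes and NADPH, each at 0.5 mg/mL final. After 16 h at 37 C, LiveBLAzer substrate was added for 2 h.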
On the technique in general: In qHTS, concentration-response curves come from the screen itself.

A short description of test [8]: p53 small molecule agonists, cell-based qHTS assay with human liver microsomes: qHTS cell viability counter screen (AID 1963579). Also: nearly all actives have a fitted effect of over 45% in size. A digest of the protocol:
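Cytotoxicity counter screen: p53RE-bla, 4,000 cells/well; 5 h settle, 37 C/5% CO2; cpd + HLM 0.5 mg/mL + NADPH 0.5 mg/mL (final); 16 h, 37 C; CellTiter-Glo, 30 min RT, luminescence.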

Test [9] in a line: p53 small molecule agonists, cell-based qHTS assay with rat liver microsomes: qHTS cell viability counter screen (AID 1963580). Also: nearly all actives have a fitted effect of over 45% in size. The method, boiled down: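 Intracellular ATP, by CellTiter-Glo luminescence, defines viability. HCT-116 p53RE-bla cells, 4,000 per well, were compound-treated in the presence of rat liver microsomes and NADPH for 16 h at 37 C.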
Test [10] in a line: p53 small molecule agonists, cell-based qHTS assay: qHTS cell viability counter screen (AID 1963581). Also: nearly all actives have a fitted effect of over 45% in size. A digest of the protocol:
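HCT-116 p53RE-bla cells, 4,000/well, plated 5 h before compound pin transfer; 16 h at 37 C; bla substrate 2 h RT; then CellTiter-Glo, 30 min RT, luminescence.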

Test [11] in a line: p53 small molecule agonists, cell-based qHTS assay (AID 1963582; active = well fitted activation curve with a large enough effect in the signal ratio in the repeat runs, not every such curve was filed as active; the % refers to the signal ratio). The method, boiled down:
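Reporter line: p53RE-bla. Pre-incubation 5 h, 37 C, 5% CO2; compound (DMSO, pin tool) 16 h, 37 C; B/G FRET substrate 2 h RT; fluorescence intensity read.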

Test [12] deals with 5-hydroxytryptamine receptor 2A (Homo sapiens) (UniProt P28223). As to the kind of experiment: 5-hydroxytryptamine receptor 2A (HTR2A) small molecule antagonists, cell-based qHTS assay (AID 1963586). Also: nearly all actives have a fitted effect of over 45% in size. Also: potency is read from the fitted curve at half-maximal effect. A digest of the protocol:
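Antagonist-mode intracellular calcium assay: DOI (4 nM) added after 5 min compound pre-incubation at room temperature to dye-loaded HTR2A-CHO cells. Fluorescence followed for 3 min, sampled every second.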

For test [13] the target is unchanged. As to the kind of experiment: 5-hydroxytryptamine receptor 2A (HTR2A) small molecule agonists, cell-based qHTS assay (AID 1963587). Also: nearly all actives have a fitted effect of over 30% in size. Also: potency is read from the fitted curve at half-maximal effect. The method, boiled down: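 Kinetic calcium-flux fluorescence (2 min, 1 sec intervals) after compound addition in agonist mode. HTR2A-CHO cells were cultured 18 h, then dye-loaded 1 h at 37 C.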
Test [14] deals with Muscarinic acetylcholine receptor M1 (Homo sapiens) (UniProt P11229). As to the kind of experiment: Cholinergic receptor muscarinic 1 (CHRM1) small molecule agonists, cell-based qHTS assay (AID 1963589). Also: nearly all actives have a fitted effect of over 35% in size. A digest of the protocol:
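Human M1 in stable CHO line; 18 h plating, 1 h dye load 37 C; cpd added (agonist mode); Ca2+ fluorescence kinetic read, 1 s intervals; 15 conc, 3 runs.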

A short description of test [15]: cAMP Responsive Elements (CRE) small molecule antagonists, cell-based qHTS assay (AID 1963591; active = well fitted inhibition curve with a large enough effect in the signal ratio in the repeat runs, not every such curve was filed as active; the % refers to the signal ratio). A digest of the protocol: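 Beta-lactamase reporter read by FRET substrate (LiveBLAzer B/G) after 2 h at room temperature. CRE-bla HEK293T cells had received compound plus 0.25 uM (final) NKH477 for 3 h at 37 °C.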
Test [16] deals with Beta-2 adrenergic receptor (Homo sapiens) (UniProt P07550). As to the kind of experiment: Adrenergic beta2 receptor (ADRB2) small molecule antagonists, cell-based qHTS assay (AID 1963592). Also: nearly all actives have a fitted effect of over 50% in size. Also: potency is read from the fitted curve at half-maximal effect. A digest of the protocol:
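Cells (CHO, stable ADRB2 overexpression) incubated 18-20hr at 37C; compounds added from DMSO; agonist mix (1nM isoproterenol, 100uM IBMX, 25uM Ro-20-1724) added; 0.5hr RT; d2-cAMP and anti-cAMP-cryptate added; 1hr RT; 665/615 nm read.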

Test [17] concerns the target D(2) dopamine receptor (Homo sapiens) (UniProt P14416). As to the kind of experiment: Dopamine D2 receptor (DRD2) small molecule agonists, cell-based qHTS assay (AID 1963594). Also: nearly all actives have a fitted effect of over 35% in size. A digest of the protocol: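 cAMP accumulation in DRD2-HEK293 cells measured by HTRF after 1 h detection; compounds added 10 min before NKH477 (200nM […]) forskolin-analogue stimulation, 30 min at room temperature, with Ro20-1724 present at 0.1 mM final.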

A short description of test [18]: cAMP Responsive Elements (CRE) small molecule agonists, cell-based qHTS assay (AID 1963590). The method, boiled down: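 HEK 293T CRE-bla, 2,000 cells/well, 18 h preincubation 37 C/5% CO2; cpds (DMSO) pinned, 3 h; LiveBLAzer B/G FRET substrate, 2 h RT.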
The target in test [19] is D(2) dopamine receptor (Homo sapiens) (UniProt P14416). The test can be described thus: Dopamine D2 receptor (DRD2) small molecule antagonists, cell-based qHTS assay (AID 1963595; active = well fitted inhibition curve with a large enough effect in the signal ratio in the repeat runs, with a control signal flat; the % refers to the signal ratio). A digest of the protocol:
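HEK293 cells stably expressing DRD2, preincubated with 0.1 mM Ro20-1724 and compounds 10 min, were stimulated with 200 nM NKH477 plus 12 nM quinpirole for 30 min at room temperature; cAMP measured by HTRF (665/620 nm).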

Test [20] addresses Muscarinic acetylcholine receptor M1 (Homo sapiens) (UniProt P11229). As to the kind of experiment: Cholinergic receptor muscarinic 1 (CHRM1) small molecule antagonists, cell-based qHTS assay (AID 1963588). Also: nearly all actives have a fitted effect of over 40% in size. Also: potency is read from the fitted curve at half-maximal effect. The method, boiled down:
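CHRM1-CHO calcium-flux assay, antagonist mode. Cells were seeded 18 h, dye-loaded 1 h at 37 C and given compound for 5 min at RT, then acetylcholine was added at 50nM. FDSS fluorescence was read 3 min; 15 concentrations, three runs.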

Records with an inconclusive call do not appear. More than one record can exist for a structure, and the calls need not agree. Activity calls are given as the source filed them. Unless noted, calls follow the shape of the full dose curve.

Chain of Gonadotropin-releasing hormone receptor (Homo sapiens) (P30968 whole entry, looked up): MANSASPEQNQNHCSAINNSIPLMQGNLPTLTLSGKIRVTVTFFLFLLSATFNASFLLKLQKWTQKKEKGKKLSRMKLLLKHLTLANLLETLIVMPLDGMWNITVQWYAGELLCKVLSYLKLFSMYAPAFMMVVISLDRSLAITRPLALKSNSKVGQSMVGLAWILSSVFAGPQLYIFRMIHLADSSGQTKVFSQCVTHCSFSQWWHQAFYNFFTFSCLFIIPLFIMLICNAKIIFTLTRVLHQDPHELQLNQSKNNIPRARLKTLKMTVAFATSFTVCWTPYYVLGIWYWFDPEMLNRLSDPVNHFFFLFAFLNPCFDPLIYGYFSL
Chain of KiSS-1 receptor (Homo sapiens) (Q969F8 whole entry, looked up): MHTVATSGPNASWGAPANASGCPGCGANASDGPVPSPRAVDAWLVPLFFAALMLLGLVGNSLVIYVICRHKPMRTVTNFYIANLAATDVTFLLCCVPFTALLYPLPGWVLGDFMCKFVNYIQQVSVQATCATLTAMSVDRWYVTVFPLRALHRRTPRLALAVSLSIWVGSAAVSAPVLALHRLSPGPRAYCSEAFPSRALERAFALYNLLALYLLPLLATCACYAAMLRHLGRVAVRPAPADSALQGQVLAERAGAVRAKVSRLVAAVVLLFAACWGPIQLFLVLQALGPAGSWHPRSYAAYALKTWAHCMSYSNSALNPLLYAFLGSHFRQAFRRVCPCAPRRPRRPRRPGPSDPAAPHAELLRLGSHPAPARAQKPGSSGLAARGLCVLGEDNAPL
Chain of 5-hydroxytryptamine receptor 2A (Homo sapiens) (P28223 whole entry, looked up): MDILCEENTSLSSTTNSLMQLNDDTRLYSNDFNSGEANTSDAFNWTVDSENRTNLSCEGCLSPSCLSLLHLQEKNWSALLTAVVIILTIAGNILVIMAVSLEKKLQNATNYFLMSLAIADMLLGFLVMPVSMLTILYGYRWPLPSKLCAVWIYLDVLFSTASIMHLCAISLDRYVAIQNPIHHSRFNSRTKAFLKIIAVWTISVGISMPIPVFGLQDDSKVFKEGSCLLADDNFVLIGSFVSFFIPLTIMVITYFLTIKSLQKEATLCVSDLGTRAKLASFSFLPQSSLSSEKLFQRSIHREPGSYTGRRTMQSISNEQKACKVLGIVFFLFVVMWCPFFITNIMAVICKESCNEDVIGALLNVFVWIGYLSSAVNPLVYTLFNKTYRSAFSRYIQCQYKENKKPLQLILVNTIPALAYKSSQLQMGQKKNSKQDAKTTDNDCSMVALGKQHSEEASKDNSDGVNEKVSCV
Chain of D(2) dopamine receptor (Homo sapiens) (P14416 whole entry, looked up): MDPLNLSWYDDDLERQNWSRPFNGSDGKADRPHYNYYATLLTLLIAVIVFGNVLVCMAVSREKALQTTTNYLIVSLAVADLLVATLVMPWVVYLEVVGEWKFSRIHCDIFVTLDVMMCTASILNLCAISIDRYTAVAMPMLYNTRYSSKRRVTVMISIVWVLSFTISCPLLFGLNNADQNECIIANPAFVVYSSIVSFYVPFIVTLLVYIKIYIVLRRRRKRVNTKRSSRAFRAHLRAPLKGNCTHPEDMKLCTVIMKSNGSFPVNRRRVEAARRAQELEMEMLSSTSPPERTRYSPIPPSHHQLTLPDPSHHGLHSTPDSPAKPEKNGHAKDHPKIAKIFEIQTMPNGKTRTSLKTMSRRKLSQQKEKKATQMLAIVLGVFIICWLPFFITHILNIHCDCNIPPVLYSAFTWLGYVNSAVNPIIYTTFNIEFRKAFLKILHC
Chain of Muscarinic acetylcholine receptor M1 (Homo sapiens) (P11229 whole entry, looked up): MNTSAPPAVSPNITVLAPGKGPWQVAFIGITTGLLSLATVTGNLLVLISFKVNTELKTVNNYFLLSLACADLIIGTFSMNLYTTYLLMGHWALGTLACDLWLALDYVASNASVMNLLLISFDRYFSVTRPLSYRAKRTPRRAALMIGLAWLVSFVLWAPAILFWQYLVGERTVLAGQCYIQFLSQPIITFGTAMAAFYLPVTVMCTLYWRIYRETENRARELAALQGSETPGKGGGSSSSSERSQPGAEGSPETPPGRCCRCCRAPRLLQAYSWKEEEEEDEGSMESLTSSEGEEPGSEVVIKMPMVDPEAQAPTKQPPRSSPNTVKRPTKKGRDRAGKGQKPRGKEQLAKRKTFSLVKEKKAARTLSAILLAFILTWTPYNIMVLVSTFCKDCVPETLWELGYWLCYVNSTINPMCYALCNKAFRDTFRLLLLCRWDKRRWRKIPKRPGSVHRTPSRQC
Chain of Beta-2 adrenergic receptor (Homo sapiens) (P07550 whole entry, looked up): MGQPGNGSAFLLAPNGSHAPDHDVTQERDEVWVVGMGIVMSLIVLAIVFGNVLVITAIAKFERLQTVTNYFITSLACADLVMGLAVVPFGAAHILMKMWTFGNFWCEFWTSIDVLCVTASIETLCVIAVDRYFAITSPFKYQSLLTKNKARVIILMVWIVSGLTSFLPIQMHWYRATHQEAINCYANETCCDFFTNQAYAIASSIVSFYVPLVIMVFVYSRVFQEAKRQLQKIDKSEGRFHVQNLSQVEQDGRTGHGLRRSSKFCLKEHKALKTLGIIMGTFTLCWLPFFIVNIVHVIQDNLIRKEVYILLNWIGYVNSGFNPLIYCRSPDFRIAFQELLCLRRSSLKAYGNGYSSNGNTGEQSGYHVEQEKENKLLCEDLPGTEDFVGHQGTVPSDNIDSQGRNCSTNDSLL

Take `Nc1ccc(-c2ccc(N)cc2)cc1`: the Potency result in test [1], in test [2], in [3], in [4], in [5] and in [6] was “inactive” throughout. The Potency entry in test [7], in test [8], in test [9], in test [10], in [11] and in [12] was “inactive” in each case. Also, the Potency entry in test [13], in test [14], in [15], in test [16] and in test [17] was “inactive” throughout.
Regarding `CCCC[n+]1cccc(C)c1`, the Potency entry in [1], in test [2], in test [3], in test [4], in [5] and in test [6] was “inactive” in each case. Further, the Potency result in test [7], in test [8], in test [9], in test [10], in test [11] and in test [12] was “inactive” in each case. For the same compound, the Potency result in test [13], in [14], in [18], in [15], in test [16] and in [19] was “inactive” throughout.
Turning to `ClCc1ccccn1`, the Potency entry in test [1], in test [2], in test [3], in [4], in test [5] and in test [6] was “inactive” in each case. Also, the Potency entry in test [7], in [8], in test [9], in test [10], in test [11] and in test [12] was “inactive” each time. For the same compound, the Potency result in test [13], in test [20], in test [18], in test [15], in test [16] and in [17] was “inactive” throughout. Further, the Potency entry in test [19] is “inactive”.
`O=C(O)C(F)(F)C(F)(F)C(F)(F)C(F)(F)C(F)(F)C(F)(F)C(F)(F)F`: the Potency entry in [1], in test [2], in [3], in [4], in [5] and in [6] was “inactive” in each case. Besides, the Potency result in test [7], in [8], in [9], in [10], in [11] and in [12] was “inactive” each time. The Potency result in test [13], in test [14], in test [18], in [15], in [16] and in test [17] was “inactive” throughout. The Potency entry in test [19] is “inactive”.
In the case of `CCOC(=O)C(O)(c1ccc(Cl)cc1)c1ccc(Cl)cc1`, the Potency in test [1] was 61.8 µM (active); in test [12] it was 33.8 µM (active) and inactive; in [13], 6.99 µM (active) and inactive; in [20] it was 8.48 µM (active); in test [16] it was 69.3 µM (active) and inactive. Further, the Potency entry in test [2], in [3], in test [4], in test [5], in test [6] and in test [7] was “inactive” throughout. The Potency result in test [8], in test [9], in test [10], in test [11], in test [14] and in [17] was “inactive” throughout. Moreover, in test [19], the Potency entry is “inactive”.
`CCOc1ccc(N)cc1`: the Potency entry in test [1], in test [2], in test [3], in test [4], in test [5] and in test [6] was “inactive” in each case. Also, the Potency result in test [7], in test [8], in test [9], in test [10], in [11] and in test [12] was “inactive” in each case. For the same compound, the Potency entry in [13], in test [20], in test [18], in test [15], in [16] and in [17] was “inactive” throughout. For the same compound, the Potency result in test [19] was “inactive”.
As to `C=CC(=O)OC(C)(C)C`, the Potency entry in test [1], in [2], in test [3], in [4], in [5] and in test [6] was “inactive” throughout. Also, the Potency entry in test [7], in test [8], in test [9], in [10], in test [11] and in test [13] was “inactive” in each case. For the same compound, the Potency result in test [20], in [14], in test [18], in test [15], in test [16] and in [17] was “inactive” throughout.
